Hits are enriched below; roughly 2.4% of the tested compounds scored in any of these assays.
D2 ag-1 – agonists of human D2 dopamine receptor. HEK293 T-REx D2 cells, calcium flux agonist mode. activation, % at 2 µM. hit rate 0.53% among 340,000. AID 485358;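 active = activation over 3 SD above normal in the single-dose calcium agonist read, cut at about 30% in these data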; note: 0% is about no effect
Target sequence (P14416 whole entry, looked up): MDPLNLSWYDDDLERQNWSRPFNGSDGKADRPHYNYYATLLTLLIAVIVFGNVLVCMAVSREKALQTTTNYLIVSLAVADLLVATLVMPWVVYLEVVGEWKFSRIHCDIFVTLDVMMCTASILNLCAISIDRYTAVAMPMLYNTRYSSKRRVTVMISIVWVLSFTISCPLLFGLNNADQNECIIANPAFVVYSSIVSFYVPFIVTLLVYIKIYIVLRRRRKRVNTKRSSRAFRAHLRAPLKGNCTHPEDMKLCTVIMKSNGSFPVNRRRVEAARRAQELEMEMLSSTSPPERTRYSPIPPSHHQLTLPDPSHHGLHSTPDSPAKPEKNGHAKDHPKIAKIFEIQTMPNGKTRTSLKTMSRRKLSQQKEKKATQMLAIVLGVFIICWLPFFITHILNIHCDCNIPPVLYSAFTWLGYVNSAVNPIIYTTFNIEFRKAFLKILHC
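Calcium-flux readout, 1 cycle/sec over 180 s following compound pin transfer, in inducible HEK293 Trex D2 cells (force-coupled); dopamine controls included. Positive calcium responses during this window marked compounds as potential agonists.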
D2 antagonist – antagonists of human D2 dopamine receptor. AID 485344. HEK293 TREx D2 cells, calcium flux, dopamine EC80. P14416. inhibition, % at 10 µM. hit rate 2% among 340,000; in the data active = inhibition above about 30%; inactive = below that, where a call was filed; note: 0% is about no effect
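In this primary screen, negative modulation is detected by tracking calcium flux after an EC80 dopamine challenge in inducible HEK293 T-REx D2 cells preexposed to test compound for 180 s.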
D2 PAM-1 – potentiates the human D2 dopamine receptor allosterically. AID 624464. hit rate 0.23% among 360,000. P14416. potentiation, % (no concentration beside the values). DiscoveRx D2 beta-arrestin cells, luminescence, 90 min; 100% = 57 uM dopamine signal; in the data active = potentiation above about 50%; inconclusive = mostly about 30% to 49%
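PathHunter D2 cells, attached overnight at 37 deg C, received compound in DMSO plus dopamine at EC20 (50 nM final) for 90 min at 37 deg C. Beta-arrestin recruitment was read as luminescence after 1 h with detection reagent at ambient temperature.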
D2 PAM-2 – D2 dopamine receptor (human) potentiation; hit rate 0.34% among 340,000; AID 485347; potentiation, % at 10 µM; HEK293 T-REx D2, calcium flux, EC20 dopamine potentiation; P14416;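 active = potentiation over 3 SD above the plate norm, cut at about 30% in these data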; note: 0% is about no effect
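Using a no-wash calcium dye in inducible, force-coupled HEK293 Trex cells expressing D2, we tracked fluorescence each second for 180 s after compound, then for 180 s after EC20 dopamine to detect augmented signalling.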
D2 ag-2 – activates the human D2 dopamine receptor. activation, % (no concentration beside the values). hit rate 0.084% among 360,000. DiscoveRx PathHunter D2 beta-arrestin, luminescence, 90 min; 100% = 57 uM dopamine signal; in the data active = activation above about 40%; inconclusive = between about 15% and that limit
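Agonist mode: compounds alone added to overnight-plated D2 PathHunter cells for 90 min at 37 C, with 57 uM final dopamine (EC100) defining full response. Beta-arrestin recruitment detected by chemiluminescent reagent, read after 1 h at ambient temperature.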
Numbers without * were called inactive; ? = inconclusive; nt = no result given; ! = not active in a repeat.

SMILES	D2 ag-1	D2 antagonist	D2 PAM-1	D2 PAM-2	D2 ag-2
Fc1ccc(NC(=S)N/N=C/c2cccc(Br)c2)c(F)c1	0	2	2	48*	-2
CC(=O)NNC(=S)NC(=O)C(c1ccccc1)c1ccccc1	2	9	-8	-1	1
O=C(c1cncc(Br)c1)N1CCN(S(=O)(=O)c2ccccc2C(F)(F)F)CC1	1	40*	-4	16	1
CCOC(=O)c1cc2occc2n1Cc1ccc(F)cc1	0	34*	-5	-14	-4
CN(C)CCCNC(=O)N1c2ccccc2C=Cc2ccccc21	1	33*	-16	6	-5
COc1ccc(/C=C/C(=O)NCC(=O)N/N=C/c2cc(Br)ccc2OCc2ccccc2)cc1	0	-13	-11	-11	1
COc1ccc(-n2cc(-c3ccccc3)c3c(Nc4ccc(OC)c(OC)c4)ncnc32)cc1	-1	nt	nt	-3	nt
CCCCOc1ccc(S(=O)(=O)NNC(=O)c2cc3ccccc3o2)cc1	-1	44*	-11	-1	-2
CC(=O)NC1CC2CCCC(C1)N2C(=O)Nc1cccc(C(C)=O)c1 (stereo not drawn)	nt	nt	-26	nt	-2
Cn1c2ccc(F)cc2c2ncn(CCN3CCOCC3)c(=O)c21	2	5	-3	-2	-1
Cc1ccc[n+](C(C)C(=O)Nc2ccc(C)c([N+](=O)[O-])c2)c1 (stereo not drawn)	3	43*	-36	-17	-3
O=C(N/N=C/c1cccnc1)c1cc(-c2ccccc2Cl)nc2ccccc12	1	3	-1	8	1
CC(C)Oc1ccc(CNC(=O)C2COc3ccccc3C2)cc1 (stereo not drawn)	0	nt	nt	11	nt
Oc1ccc(/C=N/Nc2ccc(Cl)nn2)c(O)c1O	1	6	15	-6	50*
COC(=O)c1sccc1NC(=O)Nc1ccc(Cl)c(Cl)c1	0	44*	-15	-6	5
Cc1c(C)n(C)c2ccc(C(=O)NCCCN3CCN(c4ccc(F)cc4)CC3)cc12	0	-17	-37	-23	-5
Cc1oc(-c2ccccc2F)nc1CS(=O)(=O)CC(=O)NCCCN1CC(C)CC(C)C1 (stereo not drawn)	-1	48*	-31	-4	-7
Cc1ccc(NC(=O)CSc2nc(=O)n(CCN3CCOCC3)c3c2CCC3)cc1Cl	nt	nt	nt	0	nt
CCCNC(=O)CC(NS(=O)(=O)c1ccc(OC)cc1)c1ccco1 (stereo not drawn)	0	-11	4	35*	4
S=C(Nc1ccc2c(c1)OCO2)NC1CCN(Cc2ccccc2)CC1	0	59*	-17	-26	-3
Cc1ccc(OCC(=O)Nc2ccc(C(=O)OCc3cc(=O)n4ccsc4n3)cc2)cc1C	1	nt	nt	2	nt
COc1ccc(C(=O)O/N=C(\N)Cc2ccc(Cl)c(Cl)c2)cc1OC	0	-13	118*	-5	?
CCOC(=O)c1sc(NC(=O)CSc2n[nH]c(-c3ccccc3)n2)c(C#N)c1C	1	39*	14	2	0
COc1cccc(-c2cc(C(F)(F)F)n3ncc(C(=O)N4CCc5ccccc5C4)c3n2)c1	-2	50*	-3	5	-6
CCOC(=O)C1=C(CN2CCN(c3cccc(OC)c3)CC2)NC(=O)NC1c1ccc(OC)cc1 (stereo not drawn)	3	nt	nt	-15	nt
SMILES	D2 ag-1	D2 antagonist	D2 PAM-1	D2 PAM-2	D2 ag-2
O=C(N/C=C/n1cnc2cc(C(F)(F)F)ccc21)c1ccccc1F	0	-7	-8	83*	1
Cc1nc2c3ccccc3nc(NNC(=O)CCC(=O)N3CCN(c4ccccc4)CC3)n2n1	31*!	27	-3	1	3
O=C(Nc1ccc(C(=O)NCCCN2CCCCC2)cc1)C1=CSCCO1	nt	nt	-10	nt	2
CCOc1cccc(CN2CCCC(C(=O)c3cc(Cl)ccc3OC)C2)c1O (stereo not drawn)	1	66*	-22	-20	2
CCOc1ccc(C(=O)NCCc2csc(-c3cccc(C)c3)n2)cc1	1	nt	nt	-5	nt
Cn1c(NCCO)nc2c(c1=O)C1(CCCCC1)Cc1ccccc1-2	2	68*	-15	-8	-6
CC(=O)c1ccc(NC(=O)Cn2ncc3c(C)n(Cc4ccc(F)cc4)c(C)c3c2=O)cc1	0	nt	nt	-7	nt
CC1Oc2ccccc2N(CC(=O)NCc2ccccc2)C1=O (stereo not drawn)	-1	-16	-9	1	-5
COc1ccc(NC(=O)c2cccs2)cn1	0	9	-4	-7	-5
CN(C)[C@@H]1CCC[C@H]1OC(=O)C(c1ccccc1)c1ccccc1	0	47*	-34	-25	-2
Cc1ccc(NC(=O)c2ccc(CN3CCc4ccccc4C3)cc2)cc1	1	17	-41	-17	-9
COc1ccc(OCc2cc(C(=O)N(C)CCC3CCOCC3)no2)c(Cl)c1	-1	65*	-5	-17	-6
Cc1nnc(SCC(=O)NCc2ccco2)n1Cc1ccccc1	nt	nt	-15	nt	-1
CC(Cc1ccco1)NC(=O)c1ccc(C(F)(F)F)cc1 (stereo not drawn)	-1	32*	-14	-12	-3
O=C1CSC(c2cccc([N+](=O)[O-])c2)N1Cc1ccccc1 (stereo not drawn)	-1	30*	-3	-10	7
Cn1cc(C(=O)NC2CCCCCC2)c(=O)c2cc(S(=O)(=O)N3CCCC3)ccc21	3	3	-14	-1	-5
COc1ccc(-n2nnnc2C(c2ccccc2OC(F)(F)F)N2CCN(C/C=C/c3ccccc3)CC2)cc1 (stereo not drawn)	nt	nt	-14	nt	-2
COc1ccc(C(CNC(=O)c2ccc(NS(=O)(=O)c3ccc4c(c3)OCCO4)cc2)N(C)C)cc1 (stereo not drawn)	0	31*	-40	-14	-4
Cc1ccc(-c2nn3c(-c4ccccc4C)nnc3c3ccccc23)cc1	-1	nt	nt	8	nt
Cn1c(-n2cccc2)c(-c2c(-c3ccccc3)[nH]c3c2c(=O)[nH]c(=O)n3C)c(=O)[nH]c1=O	1	nt	nt	7	nt
Cc1nc2sccn2c(=O)c1S(=O)(=O)N1CCN(c2ccccc2)CC1	0	5	1	-2	-2
CN(C)C(CNC(=O)c1cccc(C(F)(F)F)c1)c1ccco1 (stereo not drawn)	0	31*	-6	-33	-5
CC(C)(C)c1ccc2c(c1)OC(C(=O)N/N=C\c1ccccn1)CO2 (stereo not drawn)	1	13	0	21	1
CCCCNC(=S)Nc1ccc(Cl)cc1	1	4	-21	-3	-3
CCOC(=O)CCC(=O)NCc1ccc2c(c1)cc(C)n2C	0	-8	2	-5	0
CCCCn1c(N)c(N(CC(C)C)C(=O)c2cccc(OCc3ccccc3)c2)c(=O)[nH]c1=O	0	-30	2	30*	-1
COc1ccc(C(=O)c2ccc(OC)c3cccc(O)c23)cc1OC	0	-9	73*	13	4

Source: PubChem BioAssay (National Center for Advancing Translational Sciences (NCATS))
